The structures appear in SMILES notation. Compounds without any hit were thinned out: in the full panel of roughly 83,000, 20% have a hit.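 Percent growth is the endpoint: 0 to 100 indicates growth inhibition (40 means 60% inhibition), 0 means no net growth, and negative values indicate cell death.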 Calls of active or inactive are those of the source. The calls were made as follows: active = growth percent below 10; inactive = the rest.

The test system of the assay is NCI-H226 lung. Briefly: NCI-60 one-dose screen, 48 h (100 = growth as untreated, 0 = no growth, -100 = all killed). The note with it: 10 µM unless noted.
`Cc1cc(-c2nc3ccccc3s2)ccc1NC(=O)COc1ccc(Cl)cc1`: the growth is 70.6% (inactive).

As to `C[C@H](CCC(=O)O)[C@H]1CC[C@H]2[C@@H]3CC[C@@H]4/C(=C\c5ccco5)C(=O)/C(=C\c5ccco5)C[C@]4(C)[C@H]3CC[C@]12C`, the growth is 89.2% (inactive).

As to `COc1cc2c(c(OC)c1OC)-c1ccc(N=NC(N)=S)c(=O)cc1[C@@H](NC(C)=O)CC2`, the growth is 41.8% (inactive).

On to `c1ccc(CSc2ncnc3nc[nH]c23)nc1`, for which the growth is 91.4% (inactive).

Consider `CC(=O)Nc1ccc2c(c1)c(NC(C)=O)nn2C(=O)Nc1ccc(Cc2ccccc2)cc1`, for which the growth is 62.7% (inactive).

`COc1cc2c(=O)n(CC3CCCCC3)c3c4cc[nH]c4ncc3c2cc1OC`: the growth was 34.5% (inactive).

As to `COC1/C=C\OC2(C)Oc3c(C)c(O)c4c(O)c(c(CN(C)CCO)c(O)c4c3C2=O)NC(=O)/C(C)=C\C=C/C(C)C(O)C(C)C(O)C(C)C(OC(C)=O)C1C` (stereo not given), the growth is 104% (inactive).

Regarding `Cc1cc(N/N=C/c2nc(-c3ccc(Cl)cc3)oc2C)c2cc(Cl)ccc2n1`, the growth was 98.4% (inactive).

Take `C=C1CC[C@@H]2[C@](C)(COC(C)=O)[C@H](OC(C)=O)CC[C@@]2(C)[C@@H]1CC(NCc1ccc(F)cc1)C1=CCOC1=O` (stereo not given in full): the growth is 40.1% (inactive).

With `Cn1c2c(Cl)c(Cl)ccc2c2ccn3c(=O)c4ccccc4nc3c21`, the growth was 90.8% (inactive).

In the case of `CCOC(=O)Cc1cnn(C)c1NC(=O)c1ccc(Cl)cc1NC(C)=O`, the growth was 98.6% (inactive).

Regarding `COc1ccc(-c2cc(NC(=O)Nc3ccc(O)cc3)no2)cc1`, the growth is 84.2% (inactive).

Regarding `S=c1[nH]nc(CSc2ncnc3c2c(-c2ccccc2)cn3-c2ccc(Cl)cc2)o1`, the growth is 89.5% (inactive).

For `COc1c(Cl)cc(Cl)cc1Cl`, the growth was 110% (inactive).

On to `COc1ccc(-c2nn(-c3ccccc3)cc2/C=C/C(=O)OCc2cn(-c3ccc(F)c(Cl)c3)nn2)cc1`, for which the growth is 80.5% (inactive).

Regarding `COc1ccc2c(c1)C(=O)/C(=C/c1cccc(OCC(=O)Nc3nc4c(s3)CCCC4)c1)O2`, the growth was 101% (inactive).

As for `CCN(CC)CC(C)Nc1ccc([N+](=O)[O-])c2sc3ccccc3c(=O)c12` (stereo not given), the growth is 24% (inactive).

In the case of `Cc1nn(-c2ccccc2)c2nc(C)n(-c3ccc(Br)cc3)c(=O)c12`, the growth was 49% (inactive).

`OC(c1cc(-c2ccccc2)nc2ccc(Cl)cc12)C1CCCCN1` (stereo not given): the growth is 71.3% (inactive).

`COc1ccc(S(=O)(=O)NCCNc2nccc(-c3c(-c4cccc([N+](=O)[O-])c4)nc4sccn34)n2)cc1`: the growth was 82.2% (inactive).

As for `COc1ccc(Cl)cc1Nc1nc(C(F)(F)F)ccc1C(=O)N/N=C/c1cccnc1`, the growth was 51.9% (inactive).

Turning to `COc1ccc(-c2nn(-c3ccccc3)cc2/C=C2\SC(=O)NC2=O)cc1`, the growth is 98.9% (inactive).

In the case of `Cc1ccc2c(c1)C(=O)c1c-2c(OCCCN(C)C)nc2ccccc12`, the growth is 32.8% (inactive).

`Cc1ccc(-c2nc(/C=N/Nc3cc(C)nc4ccc(Br)cc34)c(C)o2)cc1`: the growth was 86.6% (inactive).

With `CCCCNP1(NCCCC)=NP(NCCCC)(NCCCC)=NP(NCCCC)(NCCCC)=NP(NCCCC)(NCCCC)=N1`, the growth is 22.4% (inactive).

Turning to `COc1ccc(-n2cc(-c3ccccc3)c3c(SCC(=O)N/N=C/c4ccc([N+](=O)[O-])cc4)ncnc32)cc1`, the growth is 84.2% (inactive).

Turning to `Nc1cccc(-c2nc3sccn3c2-c2ccnc(NCCCNS(=O)(=O)c3ccc(C(F)(F)F)cc3)n2)c1`, the growth was 2.96% (active).

On to `CCN(CC)CC(O)c1cc(-c2ccc(Cl)cc2)nc2c(C)c(Cl)ccc12` (stereo not given), for which the growth was -15.8% (active).

`O=C1/C(=C/c2ccc(F)cc2)CN(C(=O)CCN2CCC(=NO)CC2)C/C1=C\c1ccc(F)cc1`: the growth was 72.8% (inactive).

On to `CC(C)C1=C[C@@]23CC[C@@H]4[C@](C)(CCC[C@@]4(C)C(=O)OCC#CCN4CCCC4)[C@H]2C[C@@H]1[C@H]1C(=O)OC(=O)[C@H]13`, for which the growth is 96.1% (inactive).

For `Cc1ccc2c(c1)C(=O)/C(=C/c1ccc(OCC(=O)c3ccccc3)cc1)O2`, the growth was 69.4% (inactive).

Turning to `Cc1ccc2c(c1)n([O-])c1cc(Cl)ccc1[n+]2=O`, the growth is 104% (inactive).

Regarding `COc1ccccc1/C=C(/C(=O)c1ccccc1)c1ccccc1`, the growth is 107% (inactive).

On to `COc1nc2c(cc1S(=O)(=O)c1ccccc1)CCc1c-2cnn1-c1ccc(Cl)cc1`, for which the growth is 92.1% (inactive).

Consider `CNc1cc2nc3cc(NC)c(C)cc3cc2cc1C`, for which the growth is 26.4% (inactive).
